# Columns and labels:
# [1] = target: T1, Aspartate--tRNA(Asp/Asn) ligase (Mycobacterium tuberculosis (strain ATCC 25618 / H37Rv)) (UniProt P9WFW3); test: Assay for Asp RNA synthetase-1 from Mycobacterium tuberculosis; format: functional; set-up: scale not given: direction of the effect not stated beside the values; conditions: 30 µM; note: in the data most compounds retested in dose-response had high values
# T1 sequence (whole entry): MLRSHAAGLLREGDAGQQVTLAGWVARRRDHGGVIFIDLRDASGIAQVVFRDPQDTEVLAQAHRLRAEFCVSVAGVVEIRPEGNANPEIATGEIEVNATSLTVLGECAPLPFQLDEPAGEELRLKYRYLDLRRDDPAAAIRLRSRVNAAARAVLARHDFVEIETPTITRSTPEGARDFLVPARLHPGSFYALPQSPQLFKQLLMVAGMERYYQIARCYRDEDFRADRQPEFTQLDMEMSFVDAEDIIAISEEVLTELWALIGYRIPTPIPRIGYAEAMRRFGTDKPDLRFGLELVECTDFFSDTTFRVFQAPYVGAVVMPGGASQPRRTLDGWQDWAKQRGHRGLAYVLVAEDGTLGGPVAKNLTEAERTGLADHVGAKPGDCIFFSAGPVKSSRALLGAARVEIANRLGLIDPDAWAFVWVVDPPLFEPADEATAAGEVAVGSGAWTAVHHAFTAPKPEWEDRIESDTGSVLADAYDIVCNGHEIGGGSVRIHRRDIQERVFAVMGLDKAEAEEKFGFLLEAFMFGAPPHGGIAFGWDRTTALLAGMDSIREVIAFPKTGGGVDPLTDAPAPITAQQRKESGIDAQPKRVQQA
# [2] = target: Shiga toxin 2 (Escherichia coli O157:H7) (UniProt P09385+P09386); test: E. coli 0.157:H7 Shiga Toxin SOP - stx2 screening assay; format: functional; set-up: scale not given: direction of the effect not stated beside the values; conditions: 30 µM
SMILES,Percent Effect [1] [%],Percent Effect [2] [%]
CCOC(=O)N1CCN(c2nc(NC)c3ccccc3n2)CC1,-2.29,-9.78
COCCc1noc(CN2CCOC(Cn3nc(C)cc3C)C2)n1 (configuration not stated),-2.55,-7.72
Cc1csc2ncc(-c3ccnc(N4CCN(C)CC4)n3)c(=O)n12,1.78,-20.6
COc1cc(C)nc(N2CCN(C(=O)c3ccccc3C)CC2)n1,6.7,3.55
CCCNC(=O)c1sc(Nc2ccc(Cl)cn2)nc1C,-4.04,-46.7
Cn1cc(CN2CCCC3(CCCN3S(C)(=O)=O)C2)cn1 (configuration not stated),6.18,-11.1
CC(C)c1cc(NC(=O)CN2CCC(N3CCCCC3)CC2)on1,0.301,-28.7
CC(=O)N1CCCN(C(=O)c2csc(-c3ccc(C)cc3C)n2)CC1,-7.84,-0.511
CCCN1CCC(N(Cc2ncc(C)o2)C(C)=O)C1 (configuration not stated),2.38,2.8
C[C@@H]1CN(C2(C(=O)N3CCCCCC3)Cc3ccccc3C2)C[C@H](C)O1,-2.09,3.06
c1ccc(CCN2CCOC(Cn3cccn3)C2)nc1 (configuration not stated),-0.259,0.927
CCN1CC(C(=O)N(C)Cc2ccon2)CC1=O (configuration not stated),-0.748,-14.8
O=C(CC1CC1)NCc1cc(=O)n2c(n1)CN(Cc1ccoc1)CCC2,-2.64,-17
CCc1nc(C2CCCN2C(=O)c2nccnc2N)no1 (configuration not stated),-4.3,8.58
COCC(=O)N1CCC(c2nc3ccc(N4CCCC4)cn3n2)CC1,-0.957,-26.9
COc1ccc(Br)c(C(=O)NCC2CCN(S(=O)(=O)C3CC3)CC2)c1,-8.22,-0.843
Cc1csc(NC(=O)CN2CCC(c3ccnn3CCO)CC2)n1,-8.82,-16.7
O=C(O)C1(Cc2ccccc2Cl)CCN(c2ncccc2F)CC1,2.22,-10.7
O=C(Nc1ccccc1)N1CCn2nnc(COc3cccnc3)c2C1,9.35,-2.97
CCN1CC2(CC1=O)CN(C(=O)c1ccco1)CCN(C(=O)N(C)C)C2 (configuration not stated),0.684,-12.4
CN(C)c1ccc(NC(=O)NCc2ccccn2)cn1,3.94,-60.4
CCN(Cc1cccc2c1OCO2)C(=O)NC1CC1,-0.162,-11
Cc1cnccc1N1CCCN(C(=O)CCCc2cn[nH]c2)CC1,-0.632,-13.3
Cc1[nH]ncc1C(=O)N1CCN(CC(O)C(C)(C)C)CC1 (configuration not stated),0.878,0.313
Cc1nc(C)n(CC2CN(c3nnc(C)c(C)c3C#N)CCO2)n1 (configuration not stated),-1.7,27.3
Cc1nc(C2CCCN(C(=O)COCc3ccccc3Cl)C2)no1 (configuration not stated),1.96,5.07

SMILES,Percent Effect [1] [%],Percent Effect [2] [%]
Cc1cnn(CC2CCCN2C(=O)CCCc2nc(C)no2)c1 (configuration not stated),-0.389,-14.7
c1cnnc(N2CCCC2CNCc2cnc(N3CCCC3)nc2)c1 (configuration not stated),0.626,-6.77
O=C1COc2cc(C(=O)NS(=O)(=O)c3ccccc3F)ccc2N1,-0.702,0.482
N#Cc1ccc(N2CCCN(C(=O)CC3CCCO3)CC2)cc1 (configuration not stated),4.84,11.8
c1cnn(CCN2CCOC(Cn3cncn3)C2)c1 (configuration not stated),0.685,-9.56
Cc1nc(C)n(C2CCCN(C(=O)CCCOc3ccccc3)C2)n1 (configuration not stated),-1.97,3.84
Cc1ccc(C(=O)N2CCCC3(CCCC(=O)N3C)C2)cc1F (configuration not stated),3.71,-5.85
COc1ncccc1C(=O)N1CCCC(c2cc(C)[nH]n2)C1 (configuration not stated),-4.25,5.54
Cn1ccnc1N1CCN(C(=O)Cc2ccc(F)cc2)CC1,3.25,-73
COCC1CC2(CCN(Cc3ccc(OC)cc3)CC2)CN1C(C)C (configuration not stated),-1.24,1.66
NC(=O)CN1CCCN(C(=O)c2ccn(-c3cccc(F)c3)n2)CC1,5.51,-6.78
CC(NC(=O)CN(C)S(C)(=O)=O)c1nnc2n1CCCCC2 (configuration not stated),5,-25.1
CC(=O)N1CC[C@@H]2CN(C(=O)c3ccco3)CCO[C@@H]2C1,4.25,-3.17
Cc1ccc(C2CCCN2Cc2nc3c(cnn3C)c(=O)[nH]2)cc1C (configuration not stated),-1.66,-9.34
Cc1ccc(OCC(=O)NCc2ccccc2F)nc1,-0.524,-8.96
CC1CCCCN1C(=O)CN1CCN(c2ccc3nncn3n2)CC1 (configuration not stated),0.945,-8.03
Cc1csc(N2CCN(Cc3ccccn3)CC2C)n1 (configuration not stated),6.41,-0.687
Cn1cc(CN2C[C@@H]3COC[C@]3(COc3ccc(C#N)cn3)C2)cn1,3.33,-7.69
CN1CCN(c2cc(CCNC(=O)C3CCC3)nc(C3CC3)n2)CC1,-3.83,-18.7
Cc1cccc(-c2ccc(C(=O)NCCN(C)C3CC3)c(=O)[nH]2)c1,4.25,19.3
Cc1cc(NC(=O)N2CCN(c3nc(C)c(C)s3)CC2)no1,0.38,-22.7
Cc1ccc(C2CSCCN2C(=O)C2=CCCC2)o1 (configuration not stated),6.9,5.19
Cc1nc(CN2CCOCC3(CCN(c4cccnc4)CC3)C2)cs1,1.87,-2.54
Cn1cc(CNCCOc2ccc(F)c(F)c2)c(-c2cccnc2)n1,7.32,-38.1
CCS(=O)(=O)c1ccccc1N1CCC(NC(=O)c2ccc[nH]2)CC1,-2.04,9.33

# — ChEMBL document CHEMBL3988442, “University of Dundee, Small-Polar-MMV Screening Library” (2021)
